Test results as given in PubChem BioAssay.
Several values for one entry are separate records, joined by “and”; a condition that tells them apart may be missing. Identical values can stand only once. Activity calls are given as the source filed them. Cut-off read from the data, not from the text of the source, unless noted: active = nuclear beta-catenin stimulation mostly above about 4.2% (no sharp cut-off); inactive = mostly below about 10%.

Experiments:
[1] = hESC survival regulators, cell-based (AID 493140; call rule not given here;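 note: cells exposed to compounds for four days before counting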); conditions: human embryonic stem cell survival screen; stronger effect = higher value
[2] = liver-stage malaria parasite growth inhibition, primary screen, cell-based, HepG2, luciferase luminescence, HepG2 viability (AID 624349; in the data active = parasite load remaining mostly below about 12%, no sharp cut-off; inactive = mostly above about 10%;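 note: 100% = mean of DMSO negative control wells on the same plate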); conditions: P. berghei liver stage in HepG2, luciferase luminescence, concentration not given here; parasite load remaining: stronger effect = lower value; viability: measured here: HepG2 viability without parasites
[3] = stimulators of nuclear beta-catenin in C2C12, primary screen, imaging, WNT3A-conditioned medium, mouse C2C12, NPC library (AID 1117326); conditions: stronger effect = higher value
[4] = stimulators of insulin release from INS-1E, primary screen, cell-based, 5 mM glucose, NPC library (AID 1117329;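 active = compound raises insulin release from rat beta cells at 5 mM glucose, no numeric limit stated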); conditions: rat INS-1E insulin secretion, at 10 µM, stronger effect = higher value
[5] = growth inhibition of GSK3B-pretreated HCT116 cells – cell-based, CellTiter-Glo, 0.2 to 20 µM (AID 1117336;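 active = compounds lowering colon cancer cell viability after pretreatment blocking the GSK3B kinase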); conditions: HCT116 viability after GSK3B inhibitor, at 20 µM, stronger effect = higher value
[6] = inhibition of endothelial tube formation, primary screen, imaging, VEGF stimulated, CD31 staining, tube area, NPC library (AID 1117340;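 active = compound that reduces growth-factor-driven endothelial tube area in a mixed cell culture, no cutoff stated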); conditions: VEGF-stimulated ADSC/ECFC co-culture, at 10 µM, stronger effect = higher value
[7] = glucagon-like peptide 1 release enhancers, primary assay, NCI-H716 cell line, NPC library (AID 1117341;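 active = compound raises GLP1 secretion from the human gut endocrine cells, with no numeric limit stated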); conditions: NCI-H716 cells, at 10 µM, stronger effect = higher value
[8] = HCT116 colon cancer cell growth inhibition, primary screen, CellTiter-Glo luminescence, NPC library (AID 1117342;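 active = compounds that lower survival of HCT116 colon cancer cells in the luminescence readout, no numeric limit stated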); conditions: at 20 µM (top of the series)
[9] = CellTiter-Glo luminescent readout of SW480 viability loss, NPC library primary (AID 1117343;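 active = compounds that lower viability of the colon cancer cells in the luminescence readout, with no numeric limit stated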); conditions: CellTiter-Glo luminescence; at 20 µM (top of the series) unless noted
[10] = decreased DLD-1 cellular survival, CellTiter-Glo luminescent readout, NPC compound collection, primary HTS (AID 1117346;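 active = compounds that lower survival of DLD-1 colon cancer cells in the luminescence readout, no cutoff given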); conditions: DLD-1 viability, CellTiter-Glo luminescence; at 20 µM (top of the series)
[11] = sensitizers of A549 cells to miR-34 induction, primary screen, imaging, A549 dox-inducible miR-34, nuclei and caspase counts (AID 1347080;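 active = compounds whose cell count with miR-34 switched on is under 0.7 times the count with it off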); conditions: A549 miR-34 inducible, Hoechst nuclei count, 48 h
[12] = survival rescue of mitochondrial mutant cells in low glucose, primary screen, MELAS cybrids, Rieske KO mouse fibroblasts, CellTiter-Glo (AID 1508586;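 active = mean z-score across replicates of 1.96 or higher in either the MELAS or the Rieske mutant cell line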;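 note: z relative to plate mean and SD of compound and empty wells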)
[13] = target: NAD(+) hydrolase SARM1 (Homo sapiens) (UniProt Q6SZW1); experiment: SARM1 TIR NADase inhibitors, cell lysate, NAD-Glo luminescence (AID 1508614;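 active = compound whose remaining NAD level is above about 45 nM, limit read from the data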;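 note: higher remaining NAD means stronger inhibition of SARM1 NADase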); conditions: SAM-TIR HEK293T lysate NADase, at 1 µM, stronger effect = higher value
Chain of NAD(+) hydrolase SARM1 (Homo sapiens) (Q6SZW1 whole entry, looked up, the tested form may be a part): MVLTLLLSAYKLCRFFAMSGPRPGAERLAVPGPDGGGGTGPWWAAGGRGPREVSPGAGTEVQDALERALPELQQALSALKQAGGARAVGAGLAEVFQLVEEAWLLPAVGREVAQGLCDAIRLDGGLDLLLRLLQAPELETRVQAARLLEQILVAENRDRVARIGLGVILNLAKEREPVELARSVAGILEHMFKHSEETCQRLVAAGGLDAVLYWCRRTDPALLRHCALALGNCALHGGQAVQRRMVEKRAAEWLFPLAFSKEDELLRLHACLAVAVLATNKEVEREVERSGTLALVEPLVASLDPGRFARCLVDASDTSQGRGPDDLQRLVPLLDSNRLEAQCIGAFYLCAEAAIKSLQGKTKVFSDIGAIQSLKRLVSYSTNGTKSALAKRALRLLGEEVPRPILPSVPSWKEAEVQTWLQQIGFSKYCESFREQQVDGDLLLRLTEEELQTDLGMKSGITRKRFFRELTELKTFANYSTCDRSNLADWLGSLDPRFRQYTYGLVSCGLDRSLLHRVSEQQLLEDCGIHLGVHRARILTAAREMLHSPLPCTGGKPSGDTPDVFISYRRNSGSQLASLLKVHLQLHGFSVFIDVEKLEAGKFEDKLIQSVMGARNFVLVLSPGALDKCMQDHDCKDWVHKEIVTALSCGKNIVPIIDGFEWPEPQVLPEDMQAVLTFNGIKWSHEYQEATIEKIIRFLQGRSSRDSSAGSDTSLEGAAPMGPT

[14] = target: Mitogen-activated protein kinase 7 (Homo sapiens) (UniProt Q13164); experiment: ERK5 transactivation activators in reporter cells, primary screen, cell-based, HTS (AID 1508626;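 active = luciferase signal above three times the same-plate solvent-only control wells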;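 note: luciferase driven by Gal4-ERK5 fusion binding five Gal4 sites before minimal TATA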); conditions: HeLa Gal4-ERK5 transactivation, 18 h, at 5 µM, stronger effect = higher value
Chain of Mitogen-activated protein kinase 7 (Homo sapiens) (Q13164 whole entry, looked up, the tested form may be a part): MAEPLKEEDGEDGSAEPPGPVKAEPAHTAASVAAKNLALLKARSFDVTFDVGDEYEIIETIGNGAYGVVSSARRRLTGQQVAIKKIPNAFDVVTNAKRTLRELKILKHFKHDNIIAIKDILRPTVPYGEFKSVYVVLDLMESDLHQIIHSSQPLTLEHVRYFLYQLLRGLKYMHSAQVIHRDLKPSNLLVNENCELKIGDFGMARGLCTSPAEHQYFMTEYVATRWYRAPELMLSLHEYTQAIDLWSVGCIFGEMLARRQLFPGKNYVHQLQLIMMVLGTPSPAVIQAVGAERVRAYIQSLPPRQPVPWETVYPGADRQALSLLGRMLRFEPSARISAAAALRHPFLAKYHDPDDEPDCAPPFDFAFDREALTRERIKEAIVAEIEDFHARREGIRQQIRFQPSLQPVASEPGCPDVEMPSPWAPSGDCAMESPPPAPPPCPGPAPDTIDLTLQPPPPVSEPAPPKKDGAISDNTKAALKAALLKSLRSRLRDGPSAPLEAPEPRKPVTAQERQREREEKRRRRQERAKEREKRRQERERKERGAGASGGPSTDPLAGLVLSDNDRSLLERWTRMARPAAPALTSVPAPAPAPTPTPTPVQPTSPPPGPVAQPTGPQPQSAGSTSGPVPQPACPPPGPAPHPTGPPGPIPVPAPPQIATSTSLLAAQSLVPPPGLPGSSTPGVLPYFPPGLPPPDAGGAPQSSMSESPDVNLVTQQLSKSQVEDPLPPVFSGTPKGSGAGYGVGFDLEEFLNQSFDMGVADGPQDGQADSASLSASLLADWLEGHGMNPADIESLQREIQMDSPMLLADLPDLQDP

[15] = viability rescue of complex I mutant cybrids, primary screen, cell-based, galactose medium, ATP luminescence (AID 1645843;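 active = z-score of at least 1.8 in each of two replicates, scored against plate mean and spread of sample wells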;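 note: positive z means more ATP and so rescue of galactose-driven cybrid death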); conditions: complex I mutant cybrid cells, 72 h, stronger effect = higher value
[16] = stronger effect = lower value, cell number ratio, induced over uninduced
[17] = measured here: relative caspase fold change +Dox/-Dox
[18] = measured here: total cells with miR-34 induction, stronger effect = lower value
[19] = measured here: total cells without miR-34 induction
[20] = MELAS cybrid survival, CellTiter-Glo 48 h, stronger effect = higher value
[21] = Rieske KO mouse fibroblast survival, CellTiter-Glo 72 h

NS(=O)(=O)c1cc(C(=O)O)cc(N2CCCC2)c1Oc1ccccc1
survival [1]: 11.5 (inactive) | parasite load remaining [2]: 67.6% (inactive) | viability [2]: 80.6% | nuclear beta-catenin stimulation ([3]; at 10 µM): 0.5% (inactive) | nuclear beta-catenin stimulation ([3]; stimulation, at 2 µM): -0.6% | insulin secretion stimulation [4]: -1% (inactive) | viability decrease [5]: -7.05% (inactive) | tube area decrease [6]: -7% (inactive) | GLP1 secretion stimulation [7]: 1.1% (inactive) | inhibition of viability [8]: 6.7% (inactive) | viability decrease (inhibition) [9]: -4.4% (inactive) | viability decrease (inhibition) [10]: -15.4% (inactive) | fold change [11, 16]: 0.92 (inactive) | fold change [11, 17]: 0.688 | cell count [11, 18]: 8630 | cell count [11, 19]: 9380 | z-score [12, 20]: -0.17 (inactive) | z-score [12, 21]: -0.69

COCC(=O)Nc1c(I)c(C(=O)NCC(O)CO)c(I)c(C(=O)N(C)CC(O)CO)c1I (stereo unspecified)
survival [1]: 1.33 (inactive) | parasite load remaining [2]: 103% (inactive) | viability [2]: 104% | nuclear beta-catenin stimulation ([3]; at 10 µM): 3% (inactive) | nuclear beta-catenin stimulation ([3]; stimulation, at 2 µM): 2.8% | insulin secretion stimulation [4]: 3.5% (inactive) | viability decrease [5]: -12.6% (inactive) | tube area decrease [6]: -13.9% (inactive) | GLP1 secretion stimulation [7]: -1.2% (inactive) | inhibition of viability [8]: -4.47% (inactive) | viability decrease (inhibition) [9]: -13% (inactive) | viability decrease (inhibition) [10]: -7.9% (inactive) | fold change [11, 16]: 0.856 (inactive) | fold change [11, 17]: 1.69 | cell count [11, 18]: 8610 | cell count [11, 19]: 10100 | z-score [12, 20]: -0.386 (inactive) | z-score [12, 21]: -1.03

O=C1CC[C@@H](C(=O)O)N1
nuclear beta-catenin stimulation ([3]; at 10 µM): 2.4% (inactive) | nuclear beta-catenin stimulation ([3]; stimulation, at 2 µM): 0.7% | insulin secretion stimulation [4]: -1.4% (inactive) | viability decrease [5]: -1.95% (inactive) | tube area decrease [6]: 9.1% (inactive) | GLP1 secretion stimulation [7]: -0.7% (inactive) | inhibition of viability [8]: 11.4% (inactive) | viability decrease (inhibition) [9]: 17.1% (inactive) | viability decrease (inhibition) [10]: 6.75% (inactive) | fold change [11, 16]: 0.878 (inactive) | fold change [11, 17]: 0.936 | cell count [11, 18]: 8600 | cell count [11, 19]: 9800 | remaining NAD [13]: 10 nM (inactive)

OC[C@@H](O)[C@@H](O[C@@H]1O[C@H](CO)[C@H](O)[C@H](O)[C@H]1O)[C@H](O)[C@@H](O)CO
nuclear beta-catenin stimulation ([3]; at 10 µM): 2% (inactive) | nuclear beta-catenin stimulation ([3]; stimulation, at 2 µM): 0.9% | insulin secretion stimulation [4]: 2.3% (inactive) | viability decrease [5]: 22.6% (inactive) | tube area decrease [6]: -0.6% (inactive) | GLP1 secretion stimulation [7]: -0.5% (inactive) | inhibition of viability [8]: 6.7% (inactive) | viability decrease (inhibition) [9]: 20% (inactive) | viability decrease (inhibition) [10]: 3.4% (inactive) | fold change [11, 16]: 0.928 (inactive) | fold change [11, 17]: 0.884 | cell count [11, 18]: 8700 | cell count [11, 19]: 9370 | remaining NAD [13]: 10 nM (inactive) | luciferase signal [14]: 56 AU (inactive)

NCCC(O)(P(=O)(O)O)P(=O)(O)O
parasite load remaining [2]: 25.4% (inactive) | viability [2]: 75% | nuclear beta-catenin stimulation ([3]; at 10 µM): 1.8% (inactive) | nuclear beta-catenin stimulation ([3]; stimulation, at 2 µM): -0.1% | insulin secretion stimulation [4]: -3.4% (inactive) | viability decrease [5]: -16% (inactive) | tube area decrease [6]: 8.2% (inactive) | GLP1 secretion stimulation [7]: 1.4% (inactive) | inhibition of viability [8]: -1.9% (inactive) | viability decrease (inhibition) [9]: 16.6% (inactive) | viability decrease (inhibition) [10]: -6.8% (inactive) | fold change [11, 16]: 0.878 (inactive) | fold change [11, 17]: 1.25 | cell count [11, 18]: 9450 | cell count [11, 19]: 10800 | z-score [12, 20]: 0.361 (inactive) | z-score [12, 21]: -0.434 | z-score [15]: 0.62 (inactive)

CCOC(=O)Nc1ccc2c(c1)N(C(=O)CCN1CCOCC1)c1ccccc1S2
survival [1]: 4.83 (inactive) | parasite load remaining [2]: 99.9% (inactive) | viability [2]: 97.4% | nuclear beta-catenin stimulation ([3]; at 10 µM): -0.6% (inactive) | nuclear beta-catenin stimulation ([3]; stimulation, at 2 µM): 1.1% | insulin secretion stimulation [4]: 1.7% (inactive) | viability decrease [5]: -14.2% (inactive) | tube area decrease [6]: 4% (inactive) | GLP1 secretion stimulation [7]: -2.4% (inactive) | inhibition of viability [8]: 15.2% (inactive) | viability decrease (inhibition) [9]: 17.8% (inactive) | viability decrease (inhibition) [10]: -16.3% (inactive) | fold change [11, 16]: 0.922 (inactive) | fold change [11, 17]: 1.07 | cell count [11, 18]: 8790 | cell count [11, 19]: 9540 | z-score [12, 20]: 0.935 (inactive) | z-score [12, 21]: 0.145

CN(CCCCCCCCCCN(C)C(=O)Oc1cccc([N+](C)(C)C)c1)C(=O)Oc1cccc([N+](C)(C)C)c1
parasite load remaining [2]: 77.5% (inactive) | viability [2]: 106% | nuclear beta-catenin stimulation ([3]; at 10 µM): -0.9% (inactive) | nuclear beta-catenin stimulation ([3]; stimulation, at 2 µM): -0.7% | insulin secretion stimulation [4]: 2.2% (inactive) | viability decrease [5]: 30.1% (inactive) | tube area decrease [6]: -9.4% (inactive) | GLP1 secretion stimulation [7]: -4.4% (inactive) | inhibition of viability [8]: 57.4% (active) | viability decrease (inhibition) [9]: 39.3% (inactive) | viability decrease (inhibition) [10]: 10.2% (inactive) | fold change [11, 16]: 0.802 (inactive) | fold change [11, 17]: 1.05 | cell count [11, 18]: 8660 | cell count [11, 19]: 10800 | z-score [12, 20]: -1.21 (inactive) | z-score [12, 21]: -0.227

O=C1[O][Bi][O]c2ccccc21
parasite load remaining [2]: 39.8% (inactive) | viability [2]: 103% | nuclear beta-catenin stimulation ([3]; at 10 µM): 0.6% (inactive) | nuclear beta-catenin stimulation ([3]; stimulation, at 2 µM): 0.8% | insulin secretion stimulation [4]: 2.7% (inactive) | viability decrease [5]: 13.3% (inactive) | tube area decrease [6]: -3.4% (inactive) | GLP1 secretion stimulation [7]: 1.9% (inactive) | inhibition of viability [8]: 14% (inactive) | viability decrease (inhibition) [9]: 28.1% (inactive) | viability decrease (inhibition) [10]: 3.2% (inactive) | fold change [11, 16]: 0.887 (inactive) | fold change [11, 17]: 3.11 | cell count [11, 18]: 12000 | cell count [11, 19]: 13500 | remaining NAD [13]: 52 nM (active) | luciferase signal [14]: 60 AU (inactive)

CC[N+](C)(CC)CCOC(=O)C1c2ccccc2Oc2ccccc21
survival [1]: 18.2 (inactive) | parasite load remaining [2]: 64.6% (inactive) | viability [2]: 67.1% | nuclear beta-catenin stimulation ([3]; at 10 µM): -0.9% (inactive) | nuclear beta-catenin stimulation ([3]; stimulation, at 2 µM): 0.8% | insulin secretion stimulation [4]: 2.6% (inactive) | viability decrease [5]: -10.2% (inactive) | tube area decrease [6]: -0.8% (inactive) | GLP1 secretion stimulation [7]: -4.5% (inactive) | inhibition of viability [8]: 6% (inactive) | viability decrease (inhibition) [9]: 1.5% (inactive) | viability decrease (inhibition) [10]: -6.1% (inactive) | fold change [11, 16]: 0.995 (inactive) | fold change [11, 17]: 0.614 | cell count [11, 18]: 9340 | cell count [11, 19]: 9380 | z-score [12, 20]: 0.613 (inactive) | z-score [12, 21]: 0.177

CN(C)CCn1nnnc1SCC1=C(C(=O)O)N2C(=O)[C@@H](NC(=O)Cc3csc(N)n3)[C@H]2SC1
survival [1]: 7.25 (inactive) | parasite load remaining [2]: 47.4% (inactive) and 69.6% (inactive) | viability [2]: 114% and 74.2% | nuclear beta-catenin stimulation ([3]; at 10 µM): -1.2% (inactive) | nuclear beta-catenin stimulation ([3]; stimulation, at 2 µM): 1.1% | insulin secretion stimulation [4]: 2.8% (inactive) | viability decrease [5]: 4.6% (inactive) | tube area decrease [6]: -30.8% (inactive) | GLP1 secretion stimulation [7]: -3% (inactive) | inhibition of viability [8]: -8.3% (inactive) | viability decrease (inhibition) [9]: 4.5% (inactive) | viability decrease (inhibition) [10]: -6.8% (inactive) | fold change [11, 16]: 0.874 (inactive) | fold change [11, 17]: 1.13 | cell count [11, 18]: 8320 | cell count [11, 19]: 9520 | z-score [12, 20]: -0.0188 (inactive) | z-score [12, 21]: -0.0723
